Data: PMC4336329 (PLoS ONE, 2015)
Out of some 310,000 compounds screened, about 14,000 (4.5%) showed an effect of 50% or more. The effect is printed as a negative number. Shown is part of a subset that was picked to be rich in strong results.

Target: human ether-à-go-go-related gene (hERG) potassium channel (human, UniProt Q12809)
Assay: primary screen, population patch clamp on CHO cells stably expressing hERG; higher = less effect of the substance
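Also: peak tail current of the secondary pulse compared with the same well before compound.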

Chain of human ether-à-go-go-related gene (hERG) potassium channel (Q12809 whole entry, looked up): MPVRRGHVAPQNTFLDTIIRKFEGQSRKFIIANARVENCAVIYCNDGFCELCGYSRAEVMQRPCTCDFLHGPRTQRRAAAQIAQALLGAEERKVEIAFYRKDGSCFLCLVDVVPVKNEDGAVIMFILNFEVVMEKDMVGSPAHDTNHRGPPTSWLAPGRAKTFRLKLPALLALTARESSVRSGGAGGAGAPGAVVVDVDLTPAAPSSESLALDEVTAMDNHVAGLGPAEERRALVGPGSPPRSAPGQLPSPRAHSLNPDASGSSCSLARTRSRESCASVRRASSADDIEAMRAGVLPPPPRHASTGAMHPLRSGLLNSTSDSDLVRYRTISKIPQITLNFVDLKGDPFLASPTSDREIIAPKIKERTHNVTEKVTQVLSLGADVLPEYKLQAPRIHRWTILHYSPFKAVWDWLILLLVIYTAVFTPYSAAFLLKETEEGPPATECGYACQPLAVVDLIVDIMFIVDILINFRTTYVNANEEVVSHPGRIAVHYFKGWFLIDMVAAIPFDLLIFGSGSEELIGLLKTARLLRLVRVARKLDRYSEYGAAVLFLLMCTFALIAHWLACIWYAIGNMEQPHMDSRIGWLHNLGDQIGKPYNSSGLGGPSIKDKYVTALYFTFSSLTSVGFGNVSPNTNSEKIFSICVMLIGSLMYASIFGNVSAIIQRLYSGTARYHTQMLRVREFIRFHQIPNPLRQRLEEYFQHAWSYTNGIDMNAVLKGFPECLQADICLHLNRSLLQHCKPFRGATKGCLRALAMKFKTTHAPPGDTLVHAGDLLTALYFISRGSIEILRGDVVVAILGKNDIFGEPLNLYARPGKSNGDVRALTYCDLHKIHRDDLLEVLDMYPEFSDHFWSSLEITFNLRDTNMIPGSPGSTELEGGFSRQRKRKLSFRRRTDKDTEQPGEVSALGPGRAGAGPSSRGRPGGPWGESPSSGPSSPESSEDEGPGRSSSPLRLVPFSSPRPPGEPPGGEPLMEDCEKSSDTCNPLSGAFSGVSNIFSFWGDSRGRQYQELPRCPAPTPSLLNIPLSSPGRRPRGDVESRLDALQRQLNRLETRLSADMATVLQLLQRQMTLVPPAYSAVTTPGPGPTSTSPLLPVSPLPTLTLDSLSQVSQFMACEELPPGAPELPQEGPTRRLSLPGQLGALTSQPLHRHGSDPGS

SMILES | hERG current change (%, negative = inhibition) at 10uM [%]
CCC(=O)c1ccc2c(c1)OCCO2 | 3.36
CCOC(=O)Cc1csc(NC(=O)CSc2nnc(-c3cccnc3)n2Cc2ccco2)n1 | -30.5
Oc1ccc(-c2cc(-c3ccc(O)cc3)nc(-c3ccccc3)n2)cc1 | 20.1
COc1ccc(N=Cc2c(O)n(Cc3ccccc3)c(=S)[nH]c2=O)c(OC)c1 | -1.29
CC(=O)NCCc1ccc(S(=O)(=O)Nc2ccc3c(c2)OCCO3)cc1 | 12.3
N#C/C(=C\c1ccc(N2CCOCC2)o1)C(=O)NCCc1ccccc1 | -57.9
COc1ccc(S(=O)(=O)N2CCCCCC2)cc1C(=O)NCCc1ccccc1 | -65.5
O=[N+]([O-])c1ccc(C2(O)CN(c3ccccc3)C3=[N+]2CCS3)cc1.[Br-] (stereo not shown) | -60.8
CC(Oc1cccc2c1OC(C)(C)C2)C(=O)O (stereo not shown) | -5.47
c1ccc(Cc2noc(CN3CCN(CCOc4ccccc4)CC3)n2)cc1 | -40.9
COc1ccc(/C=C/CN2CCC(CO)(Cc3ccccc3Cl)CC2)cc1 | -79.6
COc1nc(Nc2ccccc2)nc(OC)n1 | 5.84
COc1ccc(CNC(=O)CN2C(=O)C3C4C=CC(C4)C3C2=O)cc1 (stereo not shown) | 19.2
CSc1ccccc1NC(=O)Nc1ccc(Cl)cc1 | -1.3
Cc1csc(SC(C)c2nc3scc(-c4ccccc4)c3c(=O)[nH]2)n1 (stereo not shown) | 6.61
N#C/C(C(=O)NCc1ccccc1)=C1/N=C(NC(=O)c2ccco2)c2ccccc21 | 10.3
O=S1(=O)CCO[C@H]2Cc3ccccc3[C@H]2N1Cc1cccc(Cl)c1 | -28.4
CCCCN1C(=O)/C(=C/c2ccc(N3CCCCCC3)cc2)C(=O)NC1=S | -22.9
CC1CCN(c2nc(N3CCCCC3)nc(N3CCCCC3)n2)CC1 | 9.57
NNC(=O)c1ccc(Cn2cc(Cl)cn2)o1 | 15.6
O=C(Nc1ccc(Cl)cc1)c1cc2c(cc1O)[nH]c1ccccc12 | 21

SMILES | hERG current change (%, negative = inhibition) at 10uM [%]
COc1cc(/C=C2\SC(N3CCC(C)CC3)=NC2=O)ccc1O | -5.99
COc1cccc2cc(C(=O)C3=C(O)C(=O)N(c4cc(C)on4)C3c3cccs3)oc12 (stereo not shown) | 22.9
CCCNC(=O)c1ccc(CNc2c(N3CCC(C(=O)OCC)CC3)c(=O)c2=O)cc1 | 3.8
CC1CCCN(C(=O)Cn2c3ccccc3c3nc4n(c(=O)c32)CCS4)C1 (stereo not shown) | -3.59
CCCCn1c(O)c(C=Nc2c(C)n(C)n(-c3ccccc3)c2=O)c(=O)[nH]c1=O | 4.96
O=C(C1CC1)N1CCN(c2ccc([N+](=O)[O-])cc2)CC1 | -61.8
Cc1cccc(-n2c(SCc3cc(=O)n4ccsc4n3)nc3ccccc3c2=O)c1 | -5.76
O=C(/C=C/c1ccc([N+](=O)[O-])cc1)c1cccs1 | -23.4
COc1ccccc1-n1c(O)c(C=NCc2ccccn2)c2ccccc2c1=O | -8.58
CCOC(=O)Cc1csc(NC(=S)NC(=O)c2ccc(F)cc2)n1 | 11.9
O=C(O)C(=O)O.c1ccc(-c2ccccc2OCCCN2CCOCC2)cc1 | -37.1
Cc1ccc(N2CC(C(=O)N3CCN(C(=O)c4ccco4)CC3)CC2=O)cc1 (stereo not shown) | -71.7
CCOC(=O)C1(Cc2cccc(F)c2)CCN(CCCn2cccn2)CC1 | -74.6
O=c1cc(-c2ccccc2)cc(-c2ccccc2)n1CCCO | -31.9
COc1ccc(-c2ccc(OC)cc2)cc1 | 7.51
COc1ccc(C(=O)N2CCC(C(=O)N3CCN(c4ccc(OC)cc4)CC3)CC2)cc1 | -43.5
OCCOc1ccc(C2=NCCO2)cc1 | -23.3
O=C1N(CC(=O)N2CCc3ccccc32)CCN1Cc1ccccc1Cl | -12.1
CN(Cc1ccccc1)c1nc2c(c(=O)[nH]c(=O)n2C)n1CCCc1ccccc1 | -51.8
Cc1ccc(C)c2[nH]c(=O)c(C(c3nnnn3Cc3ccccc3)N3CCc4ccccc4C3)cc12 (stereo not shown) | -9.12
CCOc1ccc(NC(=O)CN2CCC(n3cnc4cc(F)ccc43)CC2)cc1 | -74.3

SMILES | hERG current change (%, negative = inhibition) at 10uM [%]
CCOc1ccc(S(=O)(=O)Nc2cccc(C(=O)N(C)Cc3cccc(OC)c3OC)c2)cc1 | -11.6
Cc1ncc2c(c1OC(=O)c1ccccc1)COC(C)(C)OC2 | -6.46
O=C(Nc1ccccc1C(=O)NCCCN1CCOCC1)c1ccc(Cl)cc1 | -15.5
Cc1nc(NCCCn2ccnc2)c2ccccc2n1.Cl | 3.46
COc1ccc2c(c1)CC/C(=C\c1ccc(C)o1)C2=O | 8.29
CCCC(=O)Nc1nnc(-c2ccccc2)o1 | 7.03
COc1ccc(N2Cc3ccccc3C2)cc1Cl | -59.9
Cc1nc2cc(NC(=O)NCc3ccco3)ccc2o1 | 9.7
COc1ccc(N/C(C)=C2/C(=O)C(=O)N(CCO)C2c2ccc([N+](=O)[O-])cc2)cc1 (stereo not shown) | -67.3
COc1ccc(C(=O)C[n+]2cc(-c3ccc(OC)cc3)n3c2CCCC3)cc1.[Br-] | -10.1
O=[N+]([O-])c1cccc(CSc2nc3ccccc3[nH]2)c1 | -15.6
CN1CCN(C(=O)C2=C[C@@H](C3CCCCC3)C[C@@H](OCc3ccc(CO)cc3)O2)CC1 | -13.6
CCc1cccc(CC)c1NC(=O)C1CN(S(=O)(=O)c2ccccc2)CCN1S(=O)(=O)c1ccccc1 (stereo not shown) | 9.16
COC(=O)c1sc(N2C(=O)C(O)=C(C(=O)c3ccc(C)o3)C2c2ccco2)nc1C (stereo not shown) | -4.73
COc1ccc(NC(=O)CSc2nc3ccccc3c(=O)n2CCCN2CCOCC2)c(OC)c1 | -34.6
Cc1ccccc1S(=O)(=O)Cc1ccc(C(=O)NCCN(Cc2ccccc2)C(C)C)o1 | -55.6
COc1ccc2oc(C)c(C(=O)c3ccccc3)c2c1 | -7.34
CCn1c(SCC(=O)Nc2oc(-c3ccccc3)c(-c3ccccc3)c2C#N)nnc1-c1ccco1 | -30.8
Cn1c(=O)[nH]c(=O)c2c1[nH]c(=S)n2Cc1ccccc1 | 17.5
